Measured values from PubChem BioAssay (Tox21).
Results filed as inconclusive are left out. A call without a number means that no potency is given here. The source holds several records for some structures; these can differ, active in one and inactive in another. Calls of active or inactive are those of the source. Unless noted, calls follow the shape of the dose curve; as a rule, active = well fitted curve in the direction sought with a large enough effect in the repeat runs; inconclusive = weak or mixed curves; inactive = no such curve, though single readings can be large; an effect the other way counts as inactive or inconclusive.

Key:
[1] = qHTS assay to identify small molecule agonists of the peroxisome proliferator-activated receptor delta (PPARd) signaling pathway - cell viability counter screen (AID 743211); also: nearly all actives have a fitted effect of over 55% in size
Procedure, shortened: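 Multiplexed format: after the 2 h room-temperature LiveBLAzer B/G FRET step, CellTiter-Glo was added to the same wells. Luminescence after 30 min gave cell viability; compound exposure was 17 h at 37C.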

[2] = molecular target: Peroxisome proliferator-activated receptor delta (Homo sapiens) (UniProt Q03181); test: qHTS assay to identify small molecule antagonists of the peroxisome proliferator-activated receptor delta (PPARd) signaling pathway (AID 743215; active = well fitted inhibition curve with a large enough effect in the signal ratio in the repeat runs, not every such curve was filed as active; the % refers to the signal ratio;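 also: cells stimulated with agonist L165041 at 300 nM final during compound exposure; series mostly up to about 62 µM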)
Procedure, shortened: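 HEK293H GeneBLAzer PPARd UAS-bla reporter cells; cpd + L165041 300 nM final, 17 h 37 C; LiveBLAzer B/G FRET substrate 2 h RT; fluorescence intensity read-out. Antagonist mode.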

[3] = qHTS assay to identify small molecule agonists of the farnesoid-X-receptor (FXR) signaling pathway - cell viability counter screen (AID 743218); also: nearly all actives have a fitted effect of over 45% in size
Procedure, shortened: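 Luminescence from CellTiter-Glo, read after 30 min at RT, reports viability of GeneBLAzer FXR-UAS-bla HEK 293T cells treated 16 h with compounds in the wells used for the beta-lactamase reporter.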

[4] = qHTS assay to identify small molecule antagonists of the farnesoid-X-receptor (FXR) signaling pathway - cell viability counter screen (AID 743221; active = well fitted cell-killing curve with a large enough effect in the repeat runs, not every such curve was filed as active; also: nearly all actives have a fitted effect of over 50% in size)
Procedure, shortened: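 CellTiter-Glo, 30 min RT, luminescence; same wells as the LiveBLAzer FRET read. Cells: FXR-UAS-bla HEK 293T. Treatment: compound with chenodeoxycholic acid 50 uM final, 16 h at 37 C.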

[5] = molecular target: Vitamin D3 receptor (Homo sapiens) (UniProt P11473); test: qHTS assay to identify small molecule agonists of the vitamin D receptor (VDR) signaling pathway (AID 743222; calls by dose curve)
Procedure, shortened: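 Beta-lactamase reporter readout (LiveBLAzer B/G FRET, 2 h RT) in VDR-bla cells after 16 h compound treatment at 37C, 5% CO2; cells pre-incubated 4 h before pin transfer of DMSO solutions.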

[6] = molecular target: Vitamin D3 receptor (Homo sapiens) (UniProt P11473); test: qHTS assay to identify small molecule antagonists of the vitamin D receptor (VDR) signaling pathway (AID 743223; active = well fitted inhibition curve with a large enough effect in the signal ratio in the repeat runs, not every such curve was filed as active; the % refers to the signal ratio)
Procedure, shortened: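 After VDR-bla cells are plated and left 4 h at 37C, DMSO-dissolved compounds and 3 nM (final) calcitriol agonist are added. Incubation continues 16 h at 37C; FRET beta-lactamase substrate then develops 2 h at room temperature.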

[7] = qHTS assay to identify small molecule agonists of the vitamin D receptor (VDR) signaling pathway - cell viability counter screen (AID 743224); also: series mostly up to about 63 µM; nearly all actives have a fitted effect of over 50% in size
Procedure, shortened: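 Cytotoxicity counter screen: VDR-bla cells, 16 h compound exposure at 37C, 5% CO2; CellTiter-Glo luminescence, 30 min RT, same wells as bla read.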

[8] = qHTS assay to identify small molecule antagonists of the vitamin D receptor (VDR) signaling pathway - cell viability counter screen (AID 743225); also: nearly all actives have a fitted effect of over 50% in size; also: potency is read from the fitted curve at half-maximal effect
Procedure, shortened: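 Cytotoxicity toward the VDR-bla HEK 293T line was scored by ATP-based CellTiter-Glo luminescence, read in the wells already used for the beta-lactamase readout after 16 h compound treatment under 3 nM 1-alpha,25-dihydroxyvitamin D3 stimulation.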

[9] = qHTS assay to identify small molecule agonists of the NFkB signaling pathway - cell viability counter screen (AID 1159515; calls by dose curve; also: series mostly up to about 61 µM; nearly all actives have a fitted effect of over 55% in size)
Procedure, shortened: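 ME-180 NFkB-bla cells, 2,000/well; overnight attach; compound 5 hr, 37 C/5% CO2; LiveBLAzer substrate 1.5 hr RT; then CellTiter-Glo in same wells, 30 min RT, luminescence read.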

[10] = qHTS assay to identify small molecule agonists of the endoplasmic reticulum stress response signaling pathway (AID 1159516; active = well fitted activation curve with a large enough effect in the signal ratio in the repeat runs, not every such curve was filed as active; the % refers to the signal ratio)
Procedure, shortened: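 HeLa ESRE-bla reporter line; cpd 5 h, 37 C/5% CO2; LiveBLAzer B/G FRET substrate 2 h RT; ex 405, em 460/530 nm.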

[11] = qHTS assay to identify small molecule agonists of the endoplasmic reticulum stress response signaling pathway - cell viability counter screen (AID 1159517; calls by dose curve;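 also: HeLa cells carrying an ER stress response element beta-lactamase reporter; series mostly up to about 61 µM; nearly all actives have a fitted effect of over 50% in size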)
Procedure, shortened: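 Cytotoxicity of test compounds toward ESRE-bla HeLa cells was assessed after 5 hr exposure. The luminescent CellTiter-Glo signal was measured 30 min after reagent addition.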

[12] = qHTS assay to identify small molecule antagonists of the retinoid-related orphan receptor gamma (ROR-gamma) signaling pathway - cell viability counter screen (AID 1159520); also: nearly all actives have a fitted effect of over 50% in size
Procedure, shortened: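 Tet-on ROR gamma CHO cells (1,000/well) were plated 4 hr, given compounds in DMSO for 2 hr at 37 C, then induced with 1 uM final doxycycline for 16 hr. Viability was read as ATP by CellTiter-Glo luminescence after 30 min.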

[13] = molecular target: Nuclear receptor ROR-gamma (Homo sapiens) (UniProt P51449); test: qHTS assay to identify small molecule antagonists of the retinoid-related orphan receptor gamma (ROR-gamma) signaling pathway (AID 1159521)
Procedure, shortened: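 Readout: ONE-Glo luciferase luminescence, 30 min at room temperature. System: Tet-on RORγ CHO, RORE-LUC. Sequence: compound 2 h, doxycycline 1 uM final, 16 h at 37 C.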

[14] = qHTS assay to identify small molecule agonists of the AP-1 signaling pathway - cell viability counter screen (AID 1159525; calls by dose curve; also: nearly all actives have a fitted effect of over 55% in size)
Procedure, shortened: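 Each titration point was normalised to DMSO and tetra n-octyl ammonium bromide controls. The read was Cell Titer Glo luminescence after 30 min at RT, following 5 h compound exposure of ME-180 AP-1-bla cells at 37 °C.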

[15] = qHTS assay to identify small molecule agonists of the AP-1 signaling pathway (AID 1159526; calls by dose curve)
[16] = molecular target: Retinoic acid receptor RXR-alpha (Homo sapiens) (UniProt P19793); test: qHTS assay to identify small molecule agonists of the RXR signaling pathway (AID 1159527; calls by dose curve; also: nearly all actives have a fitted effect of over 35% in size; also: potency is read from the fitted curve at half-maximal effect)
Procedure, shortened: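 Reporter activation is measured as beta-lactamase activity via FRET substrate cleavage (emission 460/530 nm) in HEK 293T cells expressing an RXR-alpha-driven bla construct, following 16 hr compound exposure at 37 C.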

[17] = qHTS assay to identify small molecule antagonists of the peroxisome proliferator-activated receptor delta (PPARd) signaling pathway - cell viability counter screen (AID 743213); also: nearly all actives have a fitted effect of over 50% in size
Procedure, shortened: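 PPARd-bla HEK293H cells (3000/well) got compound plus 300 nM L165041 agonist for 17 h at 37 C. Viability in the same wells came from CellTiter-Glo luminescence after 30 min at room temperature.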

[18] = molecular target: Bile acid receptor (Homo sapiens) (UniProt Q96RI1); test: qHTS assay to identify small molecule antagonists of the farnesoid-X-receptor (FXR) signaling pathway (AID 743217; active = well fitted inhibition curve with a large enough effect in the signal ratio in the repeat runs, not every such curve was filed as active; the % refers to the signal ratio)
Procedure, shortened: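 Read-out: beta-lactamase FRET fluorescence (LiveBLAzer B/G substrate, 2 h, room temperature) in GeneBLAzer FXR-UAS-bla HEK 293T cells. Compounds were co-dosed with 50 uM chenodeoxycholic acid (final) and incubated 16 h at 37 °C.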

[19] = molecular target: Bile acid receptor (Homo sapiens) (UniProt Q96RI1); test: qHTS assay to identify small molecule agonists of the farnesoid-X-receptor (FXR) signaling pathway (AID 743220; active = well fitted activation curve with a large enough effect in the signal ratio in the repeat runs, not every such curve was filed as active; the % refers to the signal ratio)
Procedure, shortened: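 FXR-UAS-bla HEK 293T cells carrying a UAS-driven beta-lactamase reporter were plated for 5 h at 37C/5% CO2, then exposed to DMSO-dissolved Tox21 10K compounds for 16 h at 37C. A LiveBLAzer B/G FRET substrate was loaded for 2 h at room temperature before fluorescence reading.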

[20] = molecular target: Peroxisome proliferator-activated receptor delta (Homo sapiens) (UniProt Q03181); test: qHTS assay to identify small molecule agonists of the peroxisome proliferator-activated receptor delta (PPARd) signaling pathway (AID 743212; calls by dose curve)
Procedure, shortened: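 Beta-lactamase reporter read by fluorescence (LiveBLAzer B/G FRET, 2 h, room temperature). Test agents, in DMSO, incubated at 37 C with PPARd-bla HEK293H cells.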

Sequence of Retinoic acid receptor RXR-alpha (Homo sapiens) (P19793 whole entry, looked up): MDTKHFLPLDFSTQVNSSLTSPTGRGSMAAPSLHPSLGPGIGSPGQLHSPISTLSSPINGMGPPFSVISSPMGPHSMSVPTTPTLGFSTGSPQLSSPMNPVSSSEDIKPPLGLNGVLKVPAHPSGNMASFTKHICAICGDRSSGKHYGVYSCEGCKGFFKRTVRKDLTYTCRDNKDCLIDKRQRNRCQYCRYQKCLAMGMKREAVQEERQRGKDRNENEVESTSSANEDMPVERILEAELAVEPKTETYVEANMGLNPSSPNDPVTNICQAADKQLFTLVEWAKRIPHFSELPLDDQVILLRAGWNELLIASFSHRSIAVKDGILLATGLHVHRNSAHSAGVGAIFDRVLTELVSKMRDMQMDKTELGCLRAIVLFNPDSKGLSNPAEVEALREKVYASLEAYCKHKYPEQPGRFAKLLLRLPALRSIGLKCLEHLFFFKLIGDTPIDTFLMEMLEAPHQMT
Sequence of Peroxisome proliferator-activated receptor delta (Homo sapiens) (Q03181 whole entry, looked up): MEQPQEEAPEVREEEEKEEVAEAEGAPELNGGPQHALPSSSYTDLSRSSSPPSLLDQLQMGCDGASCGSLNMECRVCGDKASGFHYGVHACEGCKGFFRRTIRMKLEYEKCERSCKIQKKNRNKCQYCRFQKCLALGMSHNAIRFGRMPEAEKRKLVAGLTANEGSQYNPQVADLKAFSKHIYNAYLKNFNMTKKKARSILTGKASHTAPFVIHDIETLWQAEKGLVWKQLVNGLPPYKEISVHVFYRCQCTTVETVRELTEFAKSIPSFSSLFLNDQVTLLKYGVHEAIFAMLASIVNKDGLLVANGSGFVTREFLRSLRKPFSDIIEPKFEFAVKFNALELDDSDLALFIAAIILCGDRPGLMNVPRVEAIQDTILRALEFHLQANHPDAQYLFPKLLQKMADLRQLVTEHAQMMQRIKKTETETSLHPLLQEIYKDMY
Sequence of Vitamin D3 receptor (Homo sapiens) (P11473 whole entry, looked up): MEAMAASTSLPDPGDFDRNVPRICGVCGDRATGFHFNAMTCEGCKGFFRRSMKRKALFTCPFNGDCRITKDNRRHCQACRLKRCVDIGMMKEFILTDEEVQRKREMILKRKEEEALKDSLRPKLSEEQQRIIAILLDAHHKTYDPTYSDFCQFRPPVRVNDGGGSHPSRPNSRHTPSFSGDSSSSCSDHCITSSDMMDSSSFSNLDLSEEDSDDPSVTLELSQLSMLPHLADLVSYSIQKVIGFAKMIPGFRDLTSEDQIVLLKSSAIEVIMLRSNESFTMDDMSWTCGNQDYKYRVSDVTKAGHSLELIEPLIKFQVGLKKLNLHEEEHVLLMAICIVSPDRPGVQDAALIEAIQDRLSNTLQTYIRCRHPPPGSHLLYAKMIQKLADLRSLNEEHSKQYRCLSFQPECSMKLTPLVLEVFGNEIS
Sequence of Bile acid receptor (Homo sapiens) (Q96RI1 whole entry, looked up): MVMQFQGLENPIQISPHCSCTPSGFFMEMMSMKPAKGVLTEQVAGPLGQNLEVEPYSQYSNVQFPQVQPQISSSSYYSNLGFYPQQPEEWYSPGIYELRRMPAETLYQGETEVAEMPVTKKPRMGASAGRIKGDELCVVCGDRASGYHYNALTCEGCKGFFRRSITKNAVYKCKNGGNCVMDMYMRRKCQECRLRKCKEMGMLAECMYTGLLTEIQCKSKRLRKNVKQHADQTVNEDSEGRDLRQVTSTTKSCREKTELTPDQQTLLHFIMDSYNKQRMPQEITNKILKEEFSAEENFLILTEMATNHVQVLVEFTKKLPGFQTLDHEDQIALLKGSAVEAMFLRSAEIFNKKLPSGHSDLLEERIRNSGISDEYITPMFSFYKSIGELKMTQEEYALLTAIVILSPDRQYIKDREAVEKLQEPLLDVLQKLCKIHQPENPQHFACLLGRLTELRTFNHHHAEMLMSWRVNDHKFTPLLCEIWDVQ

| Compound | Potency [1] | Potency [2] | Potency [3] | Potency [4] | Potency [5] | Potency [6] | Potency [7] | Potency [8] | Potency [9] | outcome [10] | Potency [11] | Potency [12] | Potency [13] | Potency [14] | Potency [15] | Potency [16] | Potency [17] | Potency [18] | Potency [19] | Potency [20] |
| --- | --- | --- | --- | --- | --- | --- | --- | --- | --- | --- | --- | --- | --- | --- | --- | --- | --- | --- | --- | --- |
| COC(=O)c1cccc(C(=O)OC)c1 | inactive | inactive | inactive | inactive | inactive | inactive | inactive | inactive | inactive | inactive | inactive | inactive | inactive | inactive | inactive | inactive |  |  |  |  |
| CC(C)CCOC(=O)c1ccc(N(C)C)cc1 | inactive | inactive | inactive | inactive | inactive | inactive | inactive | inactive | inactive | inactive | inactive | inactive | inactive | inactive | inactive | inactive | inactive |  |  |  |
| Cc1cccc([N+](=O)[O-])c1C(=O)O | inactive | inactive | inactive | inactive | inactive |  | inactive | inactive | inactive | inactive | inactive | inactive | inactive | inactive | inactive | inactive |  | inactive | inactive |  |
| CCC(CO)(CO)COCC(CC)(CO)CO | inactive |  | inactive | inactive | inactive | inactive | inactive | inactive | inactive | inactive | inactive | inactive | inactive | inactive | inactive | inactive | inactive |  |  |  |
| c1cnc2cc3c(cc2n1)C1CNCC3C1 | inactive | inactive | inactive | inactive | inactive | inactive | inactive | inactive | inactive | inactive | inactive | inactive | inactive | inactive | inactive | inactive | inactive | inactive | inactive |  |
| CCCNC(C)C(=O)Nc1ccccc1C (stereo not drawn) | inactive | inactive |  | inactive | inactive | inactive | inactive | inactive | inactive | inactive | inactive | inactive | inactive | inactive | inactive | inactive | inactive |  |  |  |
| C/C=C/c1ccc(OCC)c(O)c1 | inactive | inactive | inactive | inactive | inactive | inactive | inactive | inactive | inactive | inactive | inactive | inactive | inactive | inactive | inactive | inactive | inactive |  |  |  |
| NCCO | inactive |  | inactive | inactive |  |  | inactive | inactive | inactive | inactive | inactive | inactive | inactive | inactive | inactive | inactive | inactive |  |  |  |
| Cc1ccnc2c1NC(=O)c1cccnc1N2C1CC1 | inactive | inactive | inactive | inactive | inactive | inactive | inactive | inactive | inactive | inactive | inactive | inactive | inactive | inactive | inactive | 11.4 µM (active) and inactive | inactive | inactive | inactive | inactive |
| C=CC(=O)OCCCCCCCC | inactive | inactive | inactive | inactive | inactive | inactive | inactive | inactive | inactive | inactive | inactive | inactive | inactive | inactive | inactive | inactive | inactive |  |  | inactive |
| CCC(C)(Oc1ccc(C2(c3ccc(OC(C)(CC)C(=O)O)cc3)CCCCC2)cc1)C(=O)O (stereo not drawn) | inactive |  | inactive | inactive |  |  | inactive | inactive | inactive | inactive | inactive | inactive | inactive | inactive | inactive | inactive | inactive | inactive | inactive |  |
| CC(=O)N[C@@H](CS)C(=O)O | inactive | inactive | inactive | inactive | inactive | inactive | inactive | inactive | inactive | inactive | inactive | inactive | inactive | inactive | inactive | inactive | inactive | inactive | inactive | inactive |
| O=C1NCC2(CCN(CCc3ccccc3)CC2)O1 | inactive |  | inactive | inactive |  |  | inactive | inactive | inactive | inactive | inactive | inactive | inactive | inactive | inactive | inactive | inactive |  |  |  |
| Cc1cccc(O)c1C | inactive | inactive | inactive | inactive | inactive | inactive | inactive | inactive | inactive | inactive | inactive | inactive | inactive | inactive | inactive | inactive | inactive | inactive | inactive | inactive |
| CC(C)(C)NCC(O)c1cc(O)cc(O)c1 (stereo not drawn) | inactive |  |  | inactive |  |  | inactive | 1.9 nM (active) | inactive | inactive | inactive | inactive | inactive | inactive | inactive | inactive | inactive |  |  |  |
